Most compounds without a hit are left out; they make up all but 2% or so of the library.
APOBEC3G inh: blocks human APOBEC3G single-stranded DNA deamination. Q9HC16. recombinant A3G, ssDNA deamination FAM/TAMRA fluorescence. inhibition, % at 20 µM. 330,000 tested, 0.28% active. AID 493012;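 active = inhibition of at least 40% at 20 µM, with no more than 30% in the related APOBEC3A deaminase screen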;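 also: plate controls were DMSO wells with A3G for no effect and wells lacking A3G enzyme for full effect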
Target sequence (Q9HC16 whole entry, looked up): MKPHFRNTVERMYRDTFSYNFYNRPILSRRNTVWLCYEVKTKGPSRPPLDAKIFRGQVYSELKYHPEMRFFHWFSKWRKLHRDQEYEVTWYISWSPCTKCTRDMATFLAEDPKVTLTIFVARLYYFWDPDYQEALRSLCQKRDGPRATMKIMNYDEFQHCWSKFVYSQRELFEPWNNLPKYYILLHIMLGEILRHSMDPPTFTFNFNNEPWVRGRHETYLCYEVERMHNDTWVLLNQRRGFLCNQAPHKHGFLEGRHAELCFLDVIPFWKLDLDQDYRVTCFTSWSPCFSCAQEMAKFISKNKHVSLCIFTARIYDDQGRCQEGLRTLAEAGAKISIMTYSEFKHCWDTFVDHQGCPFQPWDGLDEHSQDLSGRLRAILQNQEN
Neddylation inh: blocks human cullin neddylation. P61081+Q13564. TR-FRET cullin neddylation, biochemical. inhibition, % at 25 µM. 360,000 tested, 0.58% active; in the data active = inhibition above about 36%
APOBEC3A inh: blocks human APOBEC3A ssDNA deamination; 330,000 tested, 0.41% active; AID 493011; inhibition, % at 20 µM; P31941; recombinant A3A, FAM/TAMRA ssDNA deamination fluorescence;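 active = at least 40% inhibition at 20 µM here, with at most 30% in a related deaminase screen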;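 also: plate controls were A3A with DMSO for no effect and wells lacking A3A enzyme for full effect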
Target sequence (P31941 whole entry, looked up): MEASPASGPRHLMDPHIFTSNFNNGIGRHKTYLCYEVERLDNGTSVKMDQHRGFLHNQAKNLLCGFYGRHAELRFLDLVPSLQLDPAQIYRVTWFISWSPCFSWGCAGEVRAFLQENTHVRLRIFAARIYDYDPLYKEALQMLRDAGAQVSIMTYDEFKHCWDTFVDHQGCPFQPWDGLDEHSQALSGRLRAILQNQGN
GC-B act: GC-B (human) receptor activation; HEK293-GC-B cells, CNP EC30, cGMP TR-FRET; 0% at EC30 CNP, 100% saturating CNP; activation, % at 10 µM; 370,000 tested, 0.11% active; AID 1920062;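 active = activation at 10 µM reaching about 35% in either raw or pattern-adjusted values, limit read from the data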
GC-A act: GC-A (human) enzyme activation; P16066; HEK293 GC-A cells, cGMP TR-FRET, EC30 ANP; 0% at EC30 ANP, 100% saturating ANP; activation, % at 10 µM; 370,000 tested, 0.14% active; AID 1671463; in the data active = activation above about 40%
PfGluPho inh: PfG6PD (Plasmodium falciparum) enzyme inhibition. 350,000 tested, 0.78% active. PfGluPho enzyme, NADPH resazurin-diaphorase fluorescence. AID 504690. inhibition, % at 20 µM;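 active = inhibition reaching at least a set limit at 20 µM in the primary screen, cut at about 59% in these data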;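 also: 0% = DMSO wells with substrate and 100% = DMSO wells lacking glucose-6-phosphate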
APOBEC3A confirm: APOBEC3A (human) deaminase inhibition, confirmed; shares compounds with APOBEC3A inh; recombinant A3A, ssDNA deaminase UDG fluorescence assay; inhibition, % at 20 µM; 1,400 tested, 63% active;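 active = inhibition reaching a set limit, 80% of the first screen's cutoff, at 20 µM in any replicate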;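 also: plate controls were DMSO wells with A3A for no effect and wells lacking A3A enzyme for full effect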
UDG A3A counter: counter-screen for APOBEC3A inhibitors: UDG; inhibition, % at 20 µM; shares compounds with APOBEC3A inh; 1,000 tested, under 10 active; UDG counterscreen, FAM/TAMRA uracil oligo fluorescence; call rule not given here
Active calls of the source: *.

`CCOC(=O)Cn1cc(CN2CCS(=O)(=O)N(Cc3ccc(C)cc3)C(C(=O)OC)C2)nn1` (configuration not stated) gave GC-B act 3 and GC-A act 1.
`C[N+]1(CC(=O)OCCCc2ccccc2)CCCC1` gave APOBEC3G inh 17, Neddylation inh 0, APOBEC3A inh 55*, GC-B act -1, GC-A act -1, PfGluPho inh 9, APOBEC3A confirm 81* and UDG A3A counter -3.
c1nc(N2CCCC2)c2[nH]cnc2n1 was read as APOBEC3G inh -6, Neddylation inh -6, APOBEC3A inh 1, GC-B act 5, GC-A act 4 and PfGluPho inh -3.
`CSc1ccc(S(=O)(=O)N2CCC(C(=O)NCC3CCCO3)CC2)cc1` (configuration not stated) gave APOBEC3G inh 11, Neddylation inh -6, APOBEC3A inh 63*, GC-B act 3, GC-A act 2, PfGluPho inh 17, APOBEC3A confirm 56* and UDG A3A counter 2.
O=C(CN1CCc2onc(-c3cccc(-n4cc(CO)nn4)c3)c2C1=O)N1CCOCC1 was read as GC-B act -2 and GC-A act 1.
Screening Cc1ccccc1/C=C/c1cccc[n+]1C returned APOBEC3G inh 15, Neddylation inh -2, APOBEC3A inh 84*, GC-B act 3, GC-A act 3, PfGluPho inh 5, APOBEC3A confirm 69* and UDG A3A counter -3.
Nc1ccc2nc(-c3ccc(Cl)cc3)[nH]c2c1 was read as APOBEC3G inh -4, APOBEC3A inh -4, GC-B act -2, GC-A act 9 and PfGluPho inh 35.
`O=C(C1CCN(c2cncnc2)CC1)N1CCCC1` gave GC-B act -3 and GC-A act -4.
Screening CCN1CCN(c2ccc(S(=O)(=O)N3CCCCC3)cc2NC(=O)c2ccc(OC(F)F)cc2)CC1 returned APOBEC3G inh 5, Neddylation inh 14, APOBEC3A inh 47*, GC-B act -2, GC-A act -4, PfGluPho inh 5, APOBEC3A confirm 54* and UDG A3A counter 2.
For COc1ccc(NC(=O)c2c[nH]c(=O)n(-c3ccc(C)c(C)c3)c2=O)cc1OC the results were APOBEC3G inh -5, Neddylation inh 0, APOBEC3A inh 1, GC-B act -6, GC-A act -5 and PfGluPho inh -34.
For COc1cccc(-c2ccc(-c3noc(-c4cccs4)n3)c(OC)n2)c1 the results were APOBEC3G inh 25, Neddylation inh -16, APOBEC3A inh 68*, GC-B act 2, GC-A act -1, PfGluPho inh 14, APOBEC3A confirm 72* and UDG A3A counter -2.
C[N+](C)(C)CCN1C(=O)CSC1=O was read as APOBEC3G inh 16, Neddylation inh 2, APOBEC3A inh 55*, GC-B act -3, GC-A act 3, PfGluPho inh -9, APOBEC3A confirm 48* and UDG A3A counter 6.
O=C1ON=C(c2ccccc2)/C1=C/c1ccccc1 was read as APOBEC3G inh -1, Neddylation inh 6, APOBEC3A inh -7, GC-B act 6, GC-A act 1 and PfGluPho inh -23.
For COc1ccc2sc(-c3ccc(S(C)(=O)=O)cc3)c(C(=O)NCCc3c[nH]c4ccccc34)c2c1 the results were APOBEC3G inh -6, Neddylation inh -320, APOBEC3A inh -3, GC-B act 39*, GC-A act 30 and PfGluPho inh 13.
`COc1cc(/C=C2\SC(=Nc3ccccc3)N(CCc3c[nH]c4ccccc34)C2=O)ccc1OC(C)C(=O)O` (configuration not stated) gave APOBEC3G inh -7, Neddylation inh -12, APOBEC3A inh -1, GC-B act 5, GC-A act -9 and PfGluPho inh -21.
For CC(C)CN(C(=O)CCc1ccccc1Cl)c1c(N)n(Cc2ccccc2)c(=O)[nH]c1=O the results were APOBEC3G inh -9, Neddylation inh 7, APOBEC3A inh 4, GC-B act 5, GC-A act 1 and PfGluPho inh 3.
CC(C)c1ccc(C2NC(=S)NC3=C2C(=O)CC(C)(C)C3)cc1 (configuration not stated) was read as APOBEC3G inh -6, Neddylation inh -218, APOBEC3A inh -2, GC-B act 2, GC-A act 43* and PfGluPho inh 7.
O=C(CSc1nccc(=O)[nH]1)NCc1ccco1 was read as APOBEC3G inh 18, Neddylation inh 2, APOBEC3A inh 49*, GC-B act 5, GC-A act -2, PfGluPho inh 3, APOBEC3A confirm 35* and UDG A3A counter 0.
Screening C#CCn1c2ccccc2c2nc3ccccc3nc21 returned APOBEC3G inh -5, Neddylation inh 21, APOBEC3A inh -1, GC-B act 3, GC-A act 11 and PfGluPho inh 1.
`CC(C)CN1CN2Cc3cc(F)ccc3C2CS1(=O)=O` (configuration not stated) gave GC-B act 4 and GC-A act -4.
CC(C)CN(C(=O)CC(C)c1ccccc1)c1c(N)n(Cc2ccccc2)c(=O)[nH]c1=O (configuration not stated) was read as APOBEC3G inh 20, Neddylation inh 8, APOBEC3A inh 70*, GC-B act -3, GC-A act -3, PfGluPho inh -7 and APOBEC3A confirm 11.
For O=C(NC1CCCCC1)N1CCC(c2nc3ccc(Cl)cc3[nH]2)CC1 the results were APOBEC3G inh -3, Neddylation inh 7, APOBEC3A inh 40*, GC-B act -9, GC-A act -7, PfGluPho inh -13, APOBEC3A confirm 0 and UDG A3A counter -1.
Screening O=C(O)c1ccc(C=Nn2c(-c3ccc(F)cc3)n[nH]c2=S)cc1 returned GC-B act 2 and GC-A act 3.
For C[n+]1ccccc1/C=C/c1ccc2ncccc2c1 the results were APOBEC3G inh 18, Neddylation inh -6, APOBEC3A inh 75*, GC-B act -1, GC-A act 6, PfGluPho inh 5, APOBEC3A confirm 75* and UDG A3A counter 0.
Screening CCCCNC(=O)C[C@H]1C[C@@]2(C(=O)OC)C(=C[C@H](C(C)C)O[C@@H]2C2CC2)N(Cc2cccc3ccccc23)C1=O returned GC-B act -5 and GC-A act -9.
For COc1cccc(N(C(=O)c2snc(C(N)=O)c2N)C(C(=O)NCC2CCCO2)c2cccs2)c1 (configuration not stated) the results were APOBEC3G inh 0, Neddylation inh 35, APOBEC3A inh 0, GC-B act -4, GC-A act -17 and PfGluPho inh 5.

From PubChem BioAssay
